D1 ag: agonists of human D1 dopamine receptor | HEK293 T-REx D1 cells, calcium flux, agonist mode | activation, % at 2 µM | 360,000 tested, 1% active | AID 504660; further: 0% is about no effect
Target sequence (P21728 whole entry, looked up): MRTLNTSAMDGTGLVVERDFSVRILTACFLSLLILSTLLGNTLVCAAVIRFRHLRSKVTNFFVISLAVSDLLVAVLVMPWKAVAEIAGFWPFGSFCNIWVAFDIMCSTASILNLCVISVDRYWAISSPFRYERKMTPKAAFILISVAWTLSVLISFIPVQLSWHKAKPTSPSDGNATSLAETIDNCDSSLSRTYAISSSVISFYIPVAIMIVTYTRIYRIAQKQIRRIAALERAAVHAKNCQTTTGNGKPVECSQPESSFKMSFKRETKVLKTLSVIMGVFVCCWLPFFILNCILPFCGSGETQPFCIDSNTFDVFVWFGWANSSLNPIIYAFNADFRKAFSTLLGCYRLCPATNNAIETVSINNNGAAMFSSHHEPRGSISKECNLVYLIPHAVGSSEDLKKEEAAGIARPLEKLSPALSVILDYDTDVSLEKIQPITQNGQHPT
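Tetracycline-induced HEK293 TREx D1 cells, force-coupled to calcium signalling, were dye-loaded with a no-wash calcium kit. Compound was pin-added after a 10 s baseline. Fluorescence was read kinetically at 1 cycle/s for 180 s, with calcium rises flagged as agonism.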
LDHA block: inhibitors of human lactate dehydrogenase A; 480,000 tested, 0.15% active; P00338; purified LDHA, NADH/diaphorase-resazurin fluorescence; active compounds read low; activity change, % (values are at about 110 or 230 µM); in the data active means activity change below about -30%;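 further: plate controls were DMSO wells for no effect and wells without enzyme for full effect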
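Resorufin fluorescence (ex540/em590), read at 0 and 20 min after diaphorase/resazurin addition, reports the NADH left after a 5 min room-temperature reaction of 2 nM human LDH5 with 0.06 mM NADH and 0.2 mM pyruvate.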
TRHR PAM: allosterically enhances the human TRH receptor; AID 493056; 360,000 tested, 0.66% active; P34981; enhancement, % at 2 µM; TRHR cells, fluo-8 calcium fluorescence, EC20 TRH enhancement; in the data active means enhancement above about 30%; further: 0% is about no effect
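TRHR-expressing cells loaded with fluo-8 calcium dye were read kinetically (ex 480/em 530) during compound addition, then stimulated with an EC20 of TRH (10 nM final). Enhancement of the Gq-mediated intracellular calcium response was scored.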
TRHR ag: TRH receptor (human) agonism. P34981. TRHR cells, calcium flux fluo-8, FDSS agonist mode. activation, % at 2 µM. 360,000 tested, 0.18% active. AID 493084; further: 0% is about no effect
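Steps: seed TRHR cells overnight; add fluo-8 no-wash Ca dye, RT 30 min–1.5 h; record 10 s baseline; pin-transfer compounds; monitor fluorescence 1 cycle/s for the agonist window. Calcium increases flag candidate agonists.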
D1 antag: human D1 dopamine receptor antagonism | P21728 | HEK293 TREx D1 cells, calcium flux, dopamine EC80; active compounds read low | activity change, negative = inhibition, % at 10 µM | 360,000 tested, 3.2% active; in the data active means activity change below about -30%; further: on the % scale 0 is the no-effect control and ±100 the full control effect
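Allosteric or orthosteric antagonism assessed as attenuation of the calcium response to EC80 dopamine, added 180 s after compound, in induced HEK293 Trex D1 cells loaded with no-wash calcium dye.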
D1 PAM: human D1 dopamine receptor positive modulation. P21728. HEK293 TREx D1 cells, calcium flux, dopamine EC20 potentiation. potentiation, % at 10 µM. 360,000 tested, 0.036% active; in the data active means potentiation above about 30%; further: 0% is about no effect
The depositor's hits bear a star; nt = not tested or not shown. This is a sample that favours compounds with a hit; in the whole collection about 3.6% have one here. Unless noted, no stated cut-off is given here; in the data, active means activation above about 30%; inactive means the rest.

SMILES	D1 ag	LDHA block	TRHR PAM	TRHR ag	D1 antag	D1 PAM
CCCCCOc1ccc(/C(C)=N/NC2=NCCN2)cc1	8.6	1.8	7.2	0.4	8.6	3.1
Clc1ccc(CNc2ncccn2)cc1	1.9	-7.3	-3.0	-0.6	6.9	-1.9
CN1CCc2nc(NC(=O)c3cccc(S(=O)(=O)N4CCc5ccccc54)c3)sc2C1	5.2	-4.2	0.0	0.2	-10.4	-6.0
COc1cccc(CCN2CCC(CNS(=O)(=O)c3cc(-c4cc(C)no4)ccc3C)CC2)c1	28.7	-1.2	-6.9	1.4	-54.9*	-14.3
O=C(CCS(=O)(=O)c1ccccc1)N1CCN(c2cccc(C(F)(F)F)c2)CC1	20.5	-1.5	-6.2	-1.3	-19.8	-9.7
Nc1c(C(O)(C(F)(F)F)C(F)(F)F)cc(C(O)(C(F)(F)F)C(F)(F)F)c2ccccc12	39.8*	2.0	1.6	2.1	-29.7	4.5
O=C(NC1CCN(S(=O)(=O)c2cccc(F)c2)CC1)C1CCCCC1	nt	-1.6	nt	nt	nt	nt
C/C(=N\NC(=O)c1cccc(N/N=C(\C)c2ccc([N+](=O)[O-])cc2)c1)c1ccc([N+](=O)[O-])cc1	0.1	-1.8	1.5	-0.1	-37.6*	-14.4
CCOc1cc(C)c(C(C)C)cc1S(=O)(=O)N1CCN(C)CC1	2.4	0.1	-5.8	1.4	-1.6	10.9
O=C(CSc1nc2ccccc2[nH]1)N1N=C(c2cccs2)CC1c1ccco1 (stereo not given)	nt	2.9	nt	nt	nt	nt
Cc1ccc(OCCn2cc(C=O)c3ccccc32)cc1	6.9	1.1	0.0	0.3	-33.8*	-3.5
O=C(CCN1C(=O)CSc2ccccc21)Nc1ccc(C(F)(F)F)cc1	5.8	-4.2	0.5	-0.3	-31.3*	3.7
CN1C(=O)/C(=C/c2coc3ccc(O)cc3c2=O)SC1=S	17.4	-4.3	0.7	3.3	12.9	-3.6
COc1cc2ccccc2cc1C(=O)Nc1ccc(N2CCN(C(=O)C(C)C)CC2)cc1	12.2	-1.4	3.7	0.6	-28.7	-1.8
COc1ccc(/C=C/C(=O)c2cccs2)c(OC)c1	nt	1.5	nt	nt	nt	nt
COc1cc(C(=O)OCCCN(C)C)cc(OC)c1OC	1.0	-3.5	-6.0	0.3	-38.8*	-1.8
CCCc1c(C)nc(Nc2nc(C)c3cc(CC)ccc3n2)[nH]c1=O	nt	0.9	nt	nt	nt	nt
Cc1ccc(C(=O)NC2CC3CCC(C2)N3Cc2ccco2)cc1 (stereo not given)	0.2	-5.8	3.7	-0.5	-69.5*	-28.1
O=C(Nc1ccc(N2CCN(Cc3ccccc3)CC2)cc1)c1ccco1	3.9	-3.9	-3.9	-0.2	-30.0*	-4.5
Cc1nn(C)c(NC(=O)c2ccccc2Cl)c1Cl	0.6	-3.8	-5.1	0.2	-37.6*	-5.8
CC(=O)N1CCC(NC(=O)Cn2c(C)cc3ccccc32)CC1	nt	1.1	nt	nt	nt	nt
Clc1cccc(-n2ncc3c(NCCCn4ccnc4)ncnc32)c1	4.1	-5.6	-5.6	-0.2	-40.5*	-3.2
Cc1cc(C)n(-c2ccc(C(=O)OCC(=O)NC(=O)NC3CCCCC3)cc2)n1	nt	-0.8	nt	nt	nt	nt
O=c1[nH]ncc2c3ccccc3n(Cc3cccc(Cl)c3)c12	51.5*	-4.0	-2.4	10.2	12.7	-4.3
O=C(Nc1ccc2c(c1)CCCN2C(=O)c1cccs1)c1cccc(C(F)(F)F)c1	1.4	1.4	-3.7	0.5	-58.0*	-0.8
CN(C)CCOCCOc1ccccc1-c1ccccc1	7.9	-46.9*	9.9	-0.4	-26.1	-9.2
CCOC(=O)C1CCN(C(=O)Cc2c(C(=O)O)n(CC)c3ccccc23)CC1	0.7	-6.7	2.6	0.6	-86.7*	-4.7
Cc1ccn2c(Nc3c(C)cccc3C)c(-c3ccsc3)nc2c1	0.5	-5.3	-6.3	0.1	5.1	3.0
COc1cccc(CC(=O)N2CCCC(CO)(Cc3ccc(F)cc3F)C2)c1 (stereo not given)	7.3	-2.1	-7.2	0.3	-47.5*	-4.7
CCOc1ccc2c(c1)ncn2Cc1ccccc1	2.8	-3.8	-13.0	-0.5	-11.6	-2.8

Screening data from PubChem.
